We go through five compounds from ChEMBL document CHEMBL1961873, “Compounds: GSK PKIS; Assays: Nanosyn kinase panel” (2012).

The target in experiment [1] is Calcium/calmodulin-dependent protein kinase type II subunit alpha (Homo sapiens) (UniProt Q9UQM7). The note with it: at 1 µM.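 Also: reported value is a mean percent inhibition of CAMK2A.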
In experiment [2] the target is Calcium/calmodulin-dependent protein kinase type II subunit delta (Homo sapiens) (UniProt Q13557). The note with it: at 0.1 µM.
Experiment [3] shares this target. The following applies: at 1 µM.
For experiment [4], the target named is T1, Calcium/calmodulin-dependent protein kinase type IV (Homo sapiens) (UniProt Q16566).
T1 sequence (whole entry): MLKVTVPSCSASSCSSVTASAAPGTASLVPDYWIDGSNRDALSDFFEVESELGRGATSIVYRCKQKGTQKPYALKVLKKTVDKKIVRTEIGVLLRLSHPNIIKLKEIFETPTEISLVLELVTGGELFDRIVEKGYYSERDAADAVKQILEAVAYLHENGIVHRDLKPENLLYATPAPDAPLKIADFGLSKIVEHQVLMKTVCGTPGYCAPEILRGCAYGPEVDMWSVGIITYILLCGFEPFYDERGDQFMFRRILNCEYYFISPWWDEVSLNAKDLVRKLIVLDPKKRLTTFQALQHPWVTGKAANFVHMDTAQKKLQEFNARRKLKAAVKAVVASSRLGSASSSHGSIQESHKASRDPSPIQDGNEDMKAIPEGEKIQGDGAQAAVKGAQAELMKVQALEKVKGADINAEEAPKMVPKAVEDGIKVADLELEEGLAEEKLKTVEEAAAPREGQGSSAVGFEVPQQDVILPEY
The following applies: at 0.1 µM.

Experiment [5] addresses T1, Calcium/calmodulin-dependent protein kinase type IV (Homo sapiens). The note with it: at 1 µM.
Experiment [6] deals with T2, Serine/threonine-protein kinase Chk1 (Homo sapiens) (UniProt O14757).
T2 sequence (whole entry): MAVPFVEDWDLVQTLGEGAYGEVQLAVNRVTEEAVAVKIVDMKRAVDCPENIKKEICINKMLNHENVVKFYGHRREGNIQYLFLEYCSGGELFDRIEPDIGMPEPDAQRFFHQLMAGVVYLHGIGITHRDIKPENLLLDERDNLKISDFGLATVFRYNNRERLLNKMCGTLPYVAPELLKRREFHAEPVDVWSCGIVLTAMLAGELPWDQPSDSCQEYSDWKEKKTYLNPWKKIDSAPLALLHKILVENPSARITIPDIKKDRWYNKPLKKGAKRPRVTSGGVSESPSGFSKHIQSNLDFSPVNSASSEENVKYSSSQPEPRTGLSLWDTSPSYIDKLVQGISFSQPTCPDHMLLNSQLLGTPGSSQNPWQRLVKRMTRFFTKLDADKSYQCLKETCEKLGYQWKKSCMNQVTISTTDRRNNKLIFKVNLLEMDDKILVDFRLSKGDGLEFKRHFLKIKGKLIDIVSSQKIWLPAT
The note with it: at 0.1 µM.

In experiment [7] the target is T2, Serine/threonine-protein kinase Chk1 (Homo sapiens). The note with it: at 1 µM.
Experiment [8] concerns the target Serine/threonine-protein kinase Chk2 (Homo sapiens) (UniProt O96017). The note with it: at 0.1 µM.
For experiment [9] the target is unchanged. The following applies: at 1 µM.
Experiment [10] deals with Death-associated protein kinase 1 (Homo sapiens) (UniProt P53355). The following applies: at 0.1 µM.
The target is the same in experiment [11]. The note with it: at 1 µM.
Experiment [12] has as its target T3, Serine/threonine-protein kinase DCLK2 (Homo sapiens) (UniProt Q8N568).
T3 sequence (whole entry): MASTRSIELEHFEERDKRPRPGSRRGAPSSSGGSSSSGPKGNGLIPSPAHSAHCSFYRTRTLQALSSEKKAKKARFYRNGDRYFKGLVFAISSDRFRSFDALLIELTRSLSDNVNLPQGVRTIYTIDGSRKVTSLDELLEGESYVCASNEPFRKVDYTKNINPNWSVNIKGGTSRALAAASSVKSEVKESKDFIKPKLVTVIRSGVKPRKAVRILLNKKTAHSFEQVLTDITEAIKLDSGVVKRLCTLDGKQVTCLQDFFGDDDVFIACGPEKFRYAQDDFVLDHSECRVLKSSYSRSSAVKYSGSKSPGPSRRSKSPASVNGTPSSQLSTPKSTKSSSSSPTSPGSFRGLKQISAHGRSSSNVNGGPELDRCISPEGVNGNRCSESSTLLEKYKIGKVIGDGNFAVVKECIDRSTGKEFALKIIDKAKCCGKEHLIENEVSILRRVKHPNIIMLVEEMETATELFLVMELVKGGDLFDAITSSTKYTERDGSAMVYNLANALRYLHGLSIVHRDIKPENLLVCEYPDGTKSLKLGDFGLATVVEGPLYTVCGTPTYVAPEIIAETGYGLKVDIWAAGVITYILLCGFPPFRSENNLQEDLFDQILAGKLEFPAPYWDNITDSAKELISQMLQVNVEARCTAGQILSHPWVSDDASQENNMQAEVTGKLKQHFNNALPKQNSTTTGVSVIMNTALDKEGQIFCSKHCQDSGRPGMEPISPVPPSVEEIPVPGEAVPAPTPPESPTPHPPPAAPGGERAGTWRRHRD
The note with it: at 0.1 µM.

In experiment [13] the target is T3, Serine/threonine-protein kinase DCLK2 (Homo sapiens). The note with it: at 1 µM.
In experiment [14] the target is MAP kinase-activated protein kinase 2 (Homo sapiens) (UniProt P49137). The following applies: at 0.1 µM.
The target is the same in experiment [15]. The note with it: at 1 µM.
In experiment [16] the target is MAP kinase-activated protein kinase 3 (Homo sapiens) (UniProt Q16644). The note with it: at 0.1 µM.
Experiment [17] shares this target. The following applies: at 1 µM.
The target in experiment [18] is Serine/threonine-protein kinase MARK1 (Homo sapiens) (UniProt Q9P0L2). The note with it: at 0.1 µM.
Experiment [19] shares this target. The following applies: at 1 µM.
For experiment [20], the target named is MAP/microtubule affinity-regulating kinase 3 (Homo sapiens) (UniProt P27448). The note with it: at 0.1 µM.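 Also: mean percent inhibition of MARK3 kinase activity, measured within the GSK PKIS screening panel.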

Chain of Death-associated protein kinase 1 (Homo sapiens) (P53355 whole entry, looked up): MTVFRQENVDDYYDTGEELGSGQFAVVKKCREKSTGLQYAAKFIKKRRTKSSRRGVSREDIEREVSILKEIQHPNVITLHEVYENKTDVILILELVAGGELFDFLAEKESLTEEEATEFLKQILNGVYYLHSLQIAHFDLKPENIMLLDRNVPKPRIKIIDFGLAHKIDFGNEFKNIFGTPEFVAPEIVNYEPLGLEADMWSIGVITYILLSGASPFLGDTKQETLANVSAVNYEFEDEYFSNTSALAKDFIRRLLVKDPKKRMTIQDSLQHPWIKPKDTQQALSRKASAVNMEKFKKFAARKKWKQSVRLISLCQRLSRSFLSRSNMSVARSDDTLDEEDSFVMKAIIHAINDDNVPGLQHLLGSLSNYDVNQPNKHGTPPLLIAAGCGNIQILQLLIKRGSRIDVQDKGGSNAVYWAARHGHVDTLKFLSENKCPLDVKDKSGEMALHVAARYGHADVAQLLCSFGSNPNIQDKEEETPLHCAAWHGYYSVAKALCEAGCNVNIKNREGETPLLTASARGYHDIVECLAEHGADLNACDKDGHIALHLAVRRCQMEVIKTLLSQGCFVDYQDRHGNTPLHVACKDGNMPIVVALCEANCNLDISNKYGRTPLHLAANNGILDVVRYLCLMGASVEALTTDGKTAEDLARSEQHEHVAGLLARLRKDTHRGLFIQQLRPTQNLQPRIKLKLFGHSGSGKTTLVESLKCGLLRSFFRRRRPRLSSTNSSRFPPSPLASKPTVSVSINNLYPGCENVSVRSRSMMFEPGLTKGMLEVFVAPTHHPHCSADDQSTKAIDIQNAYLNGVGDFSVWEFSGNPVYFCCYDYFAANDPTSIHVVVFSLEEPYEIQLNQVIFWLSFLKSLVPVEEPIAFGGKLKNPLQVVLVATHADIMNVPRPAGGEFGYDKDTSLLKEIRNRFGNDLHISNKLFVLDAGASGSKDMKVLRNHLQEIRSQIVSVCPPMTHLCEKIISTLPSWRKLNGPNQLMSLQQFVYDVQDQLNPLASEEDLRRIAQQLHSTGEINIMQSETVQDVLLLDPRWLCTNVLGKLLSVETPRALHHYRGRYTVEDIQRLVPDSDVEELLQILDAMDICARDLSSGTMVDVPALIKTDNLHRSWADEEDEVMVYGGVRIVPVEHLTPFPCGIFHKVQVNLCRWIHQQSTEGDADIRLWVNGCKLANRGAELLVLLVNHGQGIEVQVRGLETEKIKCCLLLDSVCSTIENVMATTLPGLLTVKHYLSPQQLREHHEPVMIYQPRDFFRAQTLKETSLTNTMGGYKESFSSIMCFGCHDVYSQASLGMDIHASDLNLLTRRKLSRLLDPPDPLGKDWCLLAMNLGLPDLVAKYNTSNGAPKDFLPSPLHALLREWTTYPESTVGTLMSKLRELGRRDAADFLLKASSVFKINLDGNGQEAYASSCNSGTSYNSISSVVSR
Chain of Serine/threonine-protein kinase MARK1 (Homo sapiens) (Q9P0L2 whole entry, looked up): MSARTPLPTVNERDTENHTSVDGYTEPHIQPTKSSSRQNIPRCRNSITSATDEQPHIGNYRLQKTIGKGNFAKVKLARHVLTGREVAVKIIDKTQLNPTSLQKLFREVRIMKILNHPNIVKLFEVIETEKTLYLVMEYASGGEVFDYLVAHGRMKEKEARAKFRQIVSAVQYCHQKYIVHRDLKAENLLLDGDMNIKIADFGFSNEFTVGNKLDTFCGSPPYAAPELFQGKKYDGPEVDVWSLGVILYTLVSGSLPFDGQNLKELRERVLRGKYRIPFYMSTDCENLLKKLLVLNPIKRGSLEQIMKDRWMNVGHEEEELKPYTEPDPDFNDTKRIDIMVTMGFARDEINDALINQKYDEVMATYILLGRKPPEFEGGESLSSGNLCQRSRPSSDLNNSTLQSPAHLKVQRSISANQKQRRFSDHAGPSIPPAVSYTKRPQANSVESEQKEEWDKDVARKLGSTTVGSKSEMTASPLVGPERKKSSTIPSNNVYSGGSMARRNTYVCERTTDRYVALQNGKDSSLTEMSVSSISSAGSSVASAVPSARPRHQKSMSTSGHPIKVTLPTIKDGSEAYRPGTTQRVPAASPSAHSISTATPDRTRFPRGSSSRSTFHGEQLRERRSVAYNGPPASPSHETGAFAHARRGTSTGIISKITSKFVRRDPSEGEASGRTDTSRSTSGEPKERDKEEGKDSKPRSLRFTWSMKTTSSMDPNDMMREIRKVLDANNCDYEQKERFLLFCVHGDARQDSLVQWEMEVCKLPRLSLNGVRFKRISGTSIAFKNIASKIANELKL
Chain of Calcium/calmodulin-dependent protein kinase type II subunit alpha (Homo sapiens) (Q9UQM7 whole entry): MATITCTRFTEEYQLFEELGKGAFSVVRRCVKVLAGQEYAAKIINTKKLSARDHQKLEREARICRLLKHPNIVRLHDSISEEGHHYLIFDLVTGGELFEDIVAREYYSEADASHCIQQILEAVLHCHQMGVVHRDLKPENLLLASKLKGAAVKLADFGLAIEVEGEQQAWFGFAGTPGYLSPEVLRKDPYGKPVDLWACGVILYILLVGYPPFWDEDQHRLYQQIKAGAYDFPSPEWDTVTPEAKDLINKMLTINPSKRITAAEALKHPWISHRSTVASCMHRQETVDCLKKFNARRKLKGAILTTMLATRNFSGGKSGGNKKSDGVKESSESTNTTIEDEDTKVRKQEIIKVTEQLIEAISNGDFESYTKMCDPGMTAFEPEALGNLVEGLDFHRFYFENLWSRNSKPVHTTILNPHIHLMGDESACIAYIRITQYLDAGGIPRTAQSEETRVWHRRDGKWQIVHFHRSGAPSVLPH
Chain of Serine/threonine-protein kinase Chk2 (Homo sapiens) (O96017 whole entry): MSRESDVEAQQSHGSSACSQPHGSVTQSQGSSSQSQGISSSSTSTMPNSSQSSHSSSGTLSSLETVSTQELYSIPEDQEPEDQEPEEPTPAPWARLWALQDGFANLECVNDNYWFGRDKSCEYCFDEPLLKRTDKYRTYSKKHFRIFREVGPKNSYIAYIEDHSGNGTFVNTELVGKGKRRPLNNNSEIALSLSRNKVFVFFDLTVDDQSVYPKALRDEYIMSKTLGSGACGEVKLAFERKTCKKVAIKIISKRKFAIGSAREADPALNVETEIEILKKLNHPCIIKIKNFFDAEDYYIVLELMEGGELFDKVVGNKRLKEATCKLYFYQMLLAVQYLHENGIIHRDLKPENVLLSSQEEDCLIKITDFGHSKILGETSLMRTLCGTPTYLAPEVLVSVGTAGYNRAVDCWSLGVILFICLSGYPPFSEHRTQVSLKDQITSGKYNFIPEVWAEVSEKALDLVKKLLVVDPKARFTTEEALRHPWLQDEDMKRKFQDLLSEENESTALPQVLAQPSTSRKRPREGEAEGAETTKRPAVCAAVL
Chain of MAP kinase-activated protein kinase 2 (Homo sapiens) (P49137 whole entry, looked up): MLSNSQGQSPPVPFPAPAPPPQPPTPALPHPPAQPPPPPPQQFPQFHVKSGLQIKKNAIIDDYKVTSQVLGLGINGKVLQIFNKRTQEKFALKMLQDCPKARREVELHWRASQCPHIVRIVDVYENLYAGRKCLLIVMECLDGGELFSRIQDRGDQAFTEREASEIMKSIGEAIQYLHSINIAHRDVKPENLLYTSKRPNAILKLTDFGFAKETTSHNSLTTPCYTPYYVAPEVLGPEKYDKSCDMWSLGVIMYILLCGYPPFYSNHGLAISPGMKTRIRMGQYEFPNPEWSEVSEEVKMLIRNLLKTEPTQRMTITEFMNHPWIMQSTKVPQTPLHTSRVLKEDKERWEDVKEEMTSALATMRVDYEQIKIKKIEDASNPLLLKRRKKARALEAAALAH
Chain of MAP kinase-activated protein kinase 3 (Homo sapiens) (Q16644 whole entry, looked up): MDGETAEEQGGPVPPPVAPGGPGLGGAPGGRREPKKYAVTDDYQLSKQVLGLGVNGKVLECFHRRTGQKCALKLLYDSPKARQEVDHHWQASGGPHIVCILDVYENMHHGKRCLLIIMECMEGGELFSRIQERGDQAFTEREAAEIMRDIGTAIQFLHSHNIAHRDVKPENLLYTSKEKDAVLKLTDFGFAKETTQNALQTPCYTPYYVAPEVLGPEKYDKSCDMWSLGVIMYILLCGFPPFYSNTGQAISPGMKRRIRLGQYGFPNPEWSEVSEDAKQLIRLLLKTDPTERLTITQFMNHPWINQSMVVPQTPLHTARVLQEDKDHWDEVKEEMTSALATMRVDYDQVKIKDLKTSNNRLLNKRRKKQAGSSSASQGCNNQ
Chain of Calcium/calmodulin-dependent protein kinase type II subunit delta (Homo sapiens) (Q13557 whole entry): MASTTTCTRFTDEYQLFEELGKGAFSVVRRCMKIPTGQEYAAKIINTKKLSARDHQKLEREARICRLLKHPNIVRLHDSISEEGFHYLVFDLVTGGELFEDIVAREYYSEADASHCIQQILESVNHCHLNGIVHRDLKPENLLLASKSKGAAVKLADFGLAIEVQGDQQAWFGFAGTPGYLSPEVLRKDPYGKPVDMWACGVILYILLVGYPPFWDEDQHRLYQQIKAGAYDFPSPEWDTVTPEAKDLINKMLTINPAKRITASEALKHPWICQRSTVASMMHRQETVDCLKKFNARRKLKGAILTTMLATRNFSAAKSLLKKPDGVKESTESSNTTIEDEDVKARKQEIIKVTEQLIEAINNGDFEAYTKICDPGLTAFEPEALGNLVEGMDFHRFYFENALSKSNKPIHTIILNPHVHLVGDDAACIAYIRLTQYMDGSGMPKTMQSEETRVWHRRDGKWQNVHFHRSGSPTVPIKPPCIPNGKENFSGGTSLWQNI

Usually inhibition stands for the drop in the measured response relative to a control, in per cent. Consider `CS(=O)(=O)CCNCc1ccc(-c2ccc3ncnc(Nc4ccc(OCc5cccc(C(F)(F)F)c5)cc4)c3c2)o1`, for which the inhibition in experiment [1] is 2.36%; in experiment [2] it was 3.02%; in experiment [3] it was 7.55%; in [4], -2.56%; in experiment [5] it was -0.39%; in experiment [6], 5.09%. In addition, the inhibition in experiment [7] was 7.64%; in experiment [8], 4.17%; in experiment [9], 5.4%; in experiment [10], 6.71%; in experiment [11], 5.63%; in [12], 0.29%. Further, the inhibition in [13] turned out to be 1.78%; in [14], 3.06%; in experiment [15], 3.74%; in experiment [16], 5.88%; in experiment [17] it was 8.3%; in [18] it was 0.99%. The inhibition in [19] worked out at 3.78%; in experiment [20], 0.32%.
As to `COc1cccc(Nc2nccc(-c3cnn4ncccc34)n2)c1`, the inhibition was 13.8% in experiment [1]; 6.9% in experiment [2]; 35.4% in [3]; -0.56% in [4]; -1.54% in experiment [5]; -2.67% in experiment [6]. The inhibition in experiment [7] is 3.93%; in [8] it was 1.92%; in experiment [9], 11.2%; in experiment [10], -0.58%; in experiment [11], 0.16%; in [12] it was -2.05%. Moreover, the inhibition in [13] is 2.73%; in [14], 1.39%; in [15], -0.06%; in [16] it was 2.8%; in [17] it was 2.89%; in experiment [18], 4.15%. Besides, the inhibition in experiment [19] turned out to be 27.7%; in experiment [20] it was 4.03%.
Take `O=C(O[C@H]1CN[C@H](C#Cc2cc3ncnc(Nc4ccc(OCc5cccc(F)c5)c(Cl)c4)c3s2)C1)N1CCOCC1`: the inhibition in experiment [1] is 3.21%; in experiment [2], 3.54%; in experiment [3] it was 2.65%; in experiment [4], -1.14%; in experiment [5], -3.95%; in [6], -1.89%. Further, the inhibition was -1.17% in [7]; -1.01% in experiment [8]; 2.28% in experiment [9]; -1.79% in experiment [10]; -0.32% in experiment [11]; 0.93% in [12]. The inhibition in experiment [13] is 0.57%; in experiment [14] it was -0.11%; in experiment [15] it was 0.31%; in experiment [16], -0.64%; in [17], -0.5%; in experiment [18], 6.71%. Moreover, the inhibition is 5.07% in experiment [19] and 1.14% in experiment [20].
Turning to `N#Cc1cccc(Nc2ncc(-c3ccccc3)o2)c1`, the inhibition was 1.79% in experiment [1]; 0.08% in [2]; 2.56% in experiment [3]; -2.03% in experiment [4]; -2.55% in [5]; 0.93% in experiment [6]. Besides, the inhibition is 2.48% in experiment [7]; 1.04% in experiment [8]; 2.58% in experiment [9]; 2.18% in [10]; 2.82% in experiment [11]; -0.77% in experiment [12]. Also, the inhibition was 0.28% in [13]; 0.9% in experiment [14]; 1.11% in experiment [15]; -0.02% in experiment [16]; 2.79% in [17]; 1.98% in experiment [18]. The inhibition in [19] is 5.43%; in [20], -0.93%.
For `Cn1c(-c2nonc2N)nc2cnccc21`, the inhibition in experiment [1] was 1.59%; in [2], 2.9%; in experiment [3] it was 4.76%; in [4], 2.54%; in [5] it was 2.02%; in experiment [6], 1.55%. Also, the inhibition in [7] was found to be 2.48%; in [8] it was 2.16%; in experiment [9], 3.21%; in experiment [10], 2.36%; in [11] it was 2.42%; in [12] it was 0%. The inhibition in [13] was determined as 5.3%; in experiment [14] it was 1.66%; in experiment [15], 1.06%; in experiment [16], 3.29%; in [17], 2.75%; in experiment [18], 3.2%. Moreover, the inhibition in experiment [19] came out at 7.22%; in experiment [20] it was 0.25%.
